RT RNaseH block: inhibitors of HIV-1 reverse transcriptase RNase H; P04585; RT-RNase H RNA/DNA duplex cleavage, fluorescence; 1.9% of 65,000 active; inhibition, % at 10 µM; AID 565; in the data active = inhibition above about 50%
RmlC RmlD mix: mixture blocks RmlC and RmlD coupled enzyme activity; RmlC/RmlD coupled enzyme inhibition, 384-well mixture HTS; inhibition, % at 5.5 µM; 0.39% of 110,000 active; AID 1532; in the data active = inhibition above about 30%, passing the limit was not always enough
RmlCD fluor art: shows fluorescent artifact in RmlC/RmlD assay, dose-response counter-screen; RmlC/RmlD assay fluorescence artifact counter-screen; 96% of 360 active; shares compounds with RmlC RmlD mix; calls only; call rule not given here;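 note: compound alone with no enzyme and no substrates present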
Starred values were filed as active, the others as inactive; i = inactive; ? = inconclusive; · = no result given; + = active, no number. The sample as a whole holds a higher share of hits than the screen did.

SMILES	RT RNaseH block	RmlC RmlD mix	RmlCD fluor art
O=C(O)c1ccc(-c2nc3ccccc3[nH]2)cc1	·	·	i
COc1ccccc1OCC(=O)Nc1sc2c(c1C(=O)NCC1CCCO1)CCC2 (configuration not stated)	·	4	·
CN1CC2(Cc3c1ccc1ccccc31)C(=O)OC(C)(C)OC2=O	3	+	+
CC(C)(C)[C@@H]1C=C(C(N)=O)O[C@H](OCCCCO)C1	·	-10	·
O=C(OCC(=O)N1CCN(C(=O)c2ccco2)CC1)c1cc(-c2ccco2)nc2ccccc12	·	30*	+
CC(C)Cn1c(-c2ccc(C#N)cc2)nc2c1c(=O)[nH]c(=O)n2CC(C)C	·	32*	+
CCCCCCNC(=O)n1cc(F)c(=O)[nH]c1=O	·	-11	·
COc1ccc(C2CC(=O)N3CN(c4ccc(C)c(Cl)c4)CSC3=C2C#N)cc1 (configuration not stated)	21	4	·
O=C(O)c1cccc(NC(=O)c2cccc(S(=O)(=O)N3CCCCC3)c2)c1	-9	6	·
O=C(NCc1ccco1)c1cccc2ccccc12	-4	4	·
Clc1ccc(-c2cn3cccnc3n2)cc1	·	40*	+
O=C(c1ccc(F)cc1)n1c(NCc2ccccc2)n[nH]c1=S	·	·	i
C#CCCOC(=O)N1C2=NC(C(=O)OC)=C(C(=O)OC)[C@@H]3Nc4ccccc4[C@]23C[C@H]1C(=O)OC	·	2	·
Cc1ccc(-n2c(N)c(C(=O)NCc3cccnc3)sc2=S)cc1	·	8	·
COc1ccc(-c2cc(C(F)(F)F)n3ncc(C(=O)NCC4CCCO4)c3n2)cc1 (configuration not stated)	4	36*	+
COc1cccc(/C=N/NC(=O)c2cc3c(OC)cccc3[nH]2)c1O	·	·	+
O=C(N/N=C/c1ccc(F)c(F)c1)c1cc2c(s1)-c1ccccc1CC2	·	-111	·
CCNC(=O)NC(=O)CSc1ccc(NC(C)=O)cc1	-1	6	·
COC(=O)N1CC(C)N(C(=O)OC)CC1C (configuration not stated)	-2	7	·
CCCCN1C(=S)NC[C@@H]1Cc1ccccc1	·	-61	·
O=C(COC(=O)c1cc(S(=O)(=O)N2CCOCC2)ccc1O)NCCc1ccccc1	·	-14	·
Brc1ccc(-c2cn3cccnc3n2)cc1	-10	45*	+
COc1cccc(-c2nnc3sc(C4CCCCC4)nn23)c1	-64	6	·
COc1ccc(C2C=C(c3ccccc3)Nc3nc(CCCO)nn32)cc1 (configuration not stated)	6	24	·
CCN(CC)C(=O)Cn1nnc(-c2ccc(C)o2)n1	3	5	·
SMILES	RT RNaseH block	RmlC RmlD mix	RmlCD fluor art
CCCc1cc(N2CCN(C(=O)c3ccco3)CC2)n2c(nc3ccccc32)c1C#N	·	39*	+
COc1ccc(C2NC(=O)c3sc4nc(C)c(C(C)=O)c(-c5ccc(Cl)cc5)c4c3N2)cc1 (configuration not stated)	·	52*	+
COC(=O)c1cc(=O)c2cccc(OC)c2[nH]1	·	·	i
CCN1CCN(Cc2c(O)c(Cl)cc3c(C)cc(=O)oc23)CC1	1	?	·
CC1CC(C)CN(C(=O)CSc2nc(Cc3cccs3)nc3ccccc23)C1 (configuration not stated)	·	14	·
Clc1ccc(-c2cn3cccnc3n2)cc1Cl	·	9	·
COc1ccc(C(=O)N/N=C/c2ccc3cccc(OCc4ccccc4)c3n2)cc1	·	-69	i
CC(C)CC(NC(=O)C(COC(C)(C)C)NC(=O)C(Cc1ccc(O)cc1)NC(=O)C(CO)NC(=O)C(Cc1c[nH]c2ccccc12)NC(=O)C(Cc1cnc[nH]1)NC(=O)C1CCC(=O)N1)C(=O)N[C@@H](CCCN=C(N)N)C(=O)N1CCCC1C(=O)NNC(N)=O (some centres not stated)	·	-9	·
C=CCOc1ccc(C2OC34CCCCC3C(C#N)(C#N)C2(C#N)C(=N)O4)cc1 (configuration not stated)	·	60*	+
COc1ccc(C(c2nnnn2C(C)(C)C)N2CCN(c3nc4ccccc4s3)CC2)cc1 (configuration not stated)	-4	51	·
CCCCOc1ccc(C2OC34CCCCC3C(C#N)(C#N)C2(C#N)C(=N)O4)cc1 (configuration not stated)	·	161*	+
Cc1ccc2c(n1)CC(C)(C)C/C2=N\O	·	3	·
O=S(=O)(c1cccc(-c2cn3cccnc3n2)c1)N1CCOCC1	22	67*	+
CCOC(=O)c1ccc(NS(=O)(=O)c2c(N)[nH]c(=O)[nH]c2=O)cc1	·	5	·
CCC(C)c1ccc(OCCCCN2CCOCC2)cc1 (configuration not stated)	·	0	·
COc1ccc(-c2cc(C(F)(F)F)n3nc(C(=O)N(C)Cc4ccccc4)cc3n2)cc1OC	·	·	+
Cc1ccc2nc3c(cc(C(=O)NCC4CCCO4)c(=N)n3CCCOC(C)C)c(=O)n2c1 (configuration not stated)	1	126*	+
Cn1c(C(=O)NCc2ccccn2)cc2c(=O)n3ccccc3nc21	-28	96*	+
O=C(Nc1ncc2c(n1)CC(c1ccco1)CC2=O)c1ccccc1 (configuration not stated)	-2	·	·
COc1cc2c(cc1OC)-c1cc(OCCN3CCOCC3)nc(=O)n1CC2	0	61*	+
Cc1oncc1C(=O)Nc1ccc(C(F)(F)F)cc1	-16	-10	·
ONC(=Nc1ccc(Cl)cc1)c1ccccc1	·	6	·
CCN(CC)Cc1c(O)ccc2c(-c3ccccc3)cc(=O)oc12	-6	-8	·
COc1ccc(-c2nc(CS(=O)(=O)CC(=O)NCCc3cc(OC)ccc3OC)c(C)o2)cc1	-7	3	·
COc1cc2c(c(OC)c1)C(c1cccc(OC)c1OC)CC(=O)N2 (configuration not stated)	-44	9	·
SMILES	RT RNaseH block	RmlC RmlD mix	RmlCD fluor art
Cc1ccc(-c2cc(C(=O)Nc3cc(C)ccc3C)[nH]n2)c(O)c1	20	-12	·
Cc1nc2ccc(NC(=O)NCCCO)cc2s1	·	-1	·
O=S(=O)(c1cccc(-c2cn3cccnc3n2)c1)N1CCCCCC1	47	-25	·
Cc1nn(-c2ccccc2)c(=S)n1-c1ccccc1	3	-8	·
COc1ccccc1NC(=O)c1cc2ccc(O)cc2o/c1=N\O	-12	-3	·
CCCCOC(=O)C(C)Nc1n[nH]c(=S)[nH]c1=O (configuration not stated)	·	-9	·
O=c1oc2c(CN3CCOCC3)c(O)ccc2c2c1CCC2	-6	100*	+
COc1ccc(C(=O)Nc2ccc(Cl)cc2C(=O)NCc2ccco2)cc1	·	3	·
CCOCCOC(=O)c1ccc(-n2cncn2)nc1	·	-16	·
Cc1nc2c(c(=O)n1Cc1ccccc1Cl)c1nc3ccccc3nc1n2Cc1ccco1	38	·	·
CC1(c2nnc(-c3cccc(Cl)c3)o2)CC(c2ccccc2F)=NO1 (configuration not stated)	·	-7	·
Cc1ccc2c(c1)c1ncnc(N3CCOCC3)c1n2C	-21	·	+
COC(=O)C1=CN(CCCN2CCCC2=O)C=C(C(=O)OC)C1c1ccccc1C(F)(F)F	-3	68*	+
Cc1sc(-c2ccncc2)nc1OC(=O)c1ccccc1	·	-18	·
CCOC(=O)CNc1c(-c2ccc(F)cc2)nc2cnccn12	3	50*	+
CC(C)(C)[C@H]1C=C(C(=O)NC2CC2)O[C@@H](OCc2ccc(CO)cc2)C1	·	-13	·
CNC(=O)c1cc2c(s1)-c1ccccc1CC2	·	·	+
CCN(CC)Cc1c(O)ccc2c(C)c(CC(=O)OC)c(=O)oc12	-1	110*	+
COCCN1Cc2cccc(C(=O)Nc3ccc(C)c(C)c3)c2C1=O	-6	-10	·
CCC/C=C1/CCCOC(C(=O)NCc2ccccc2)(C(F)(F)F)C1 (configuration not stated)	·	5	·

Screening data deposited in PubChem by several laboratories.
